The list is not random: actives were taken first. Their share in the collection is about 7.8%.
VACV mCherry inh = vaccinia inhibition (mCherry reporter); Vaccinia virus mCherry reporter infection, fluorescence; Potency, µM (highest dose often 36.5 µM), actives largely listed as inhibitors; actives 0.63% (n = 310,000); AID 720579; calls by dose curve; tested in A549 cells; also: nearly all actives have a fitted effect of over 35% in size
Vaccinia Venus = inhibitors of vaccinia virus (Venus reporter); Vaccinia virus Venus reporter expression, fluorescence; Potency, µM (series often up to 36.5 µM), usual class: inhibitors; actives 0.46% (n = 330,000); calls by dose curve; tested in A549 cells; also: nearly all actives have a fitted effect of over 30% in size
HCMV antiviral = blocks human cytomegalovirus replication | actives 4.5% (n = 410,000) | HFF cells, HCMV-luciferase reporter, 72 h; stronger effect = lower value | activity change, negative = inhibition, % at 57.5 µM | AID 1259415; in the data active = activity change below about -60%; inconclusive = no clear call, values can overlap the other calls; inactive = above about -39%
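Steps: HFFs plated, 16 h 37C; compounds added; HCMV-luciferase added to MOI 1 PFU/cell; 72 h 37C; OneGlo reagent, 5 min room temperature; luminescence read, normalized to controls.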
Lassa entry inh = blocks Lassa virus binding to or entry into cells. Lassa virus pseudotype entry inhibition, cell reporter. Potency, µM (highest dose often 37.9 µM), hits mostly inhibitors. actives 1.2% (n = 300,000); calls by dose curve; tested in HEK293 cells; also: nearly all actives have a fitted effect of over 50% in size
HCV inh = blocks hepatitis C virus | Huh7.5.1 HCVcc-Cre infection, luciferase reporter, 44 h | Potency, µM (doses to about 41.8 µM), hits mostly inhibitors | actives 3.4% (n = 340,000) | AID 651820; active = well fitted inhibition curve with a large enough effect; inconclusive = small, poorly fitted or top-dose-only effect, or another doubt; inactive = no such curve, though single readings can be large or run the other way
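A cell-based infection assay in which seeded cells (1,000 per well) receive test compound after 4 h, are inoculated with HCVcc-Cre at approximately 0.5 moi, and are incubated 44 h before luminescence detection.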
Marburg entry inh = blocks Marburg virus binding to or entry into cells | Marburg virus pseudotyped entry inhibition, cell reporter | Potency, µM (top dose mostly 37.8 µM), most hits filed as inhibitors | actives 1.8% (n = 300,000) | AID 540276; calls by dose curve; tested in HEK293 cells
Hits are given with their value; - = inactive; ? = inconclusive; . = no result given; + = active, no number; [ ] = remark or other dose.

SMILES | VACV mCherry inh | Vaccinia Venus | HCMV antiviral | Lassa entry inh | HCV inh | Marburg entry inh
COc1ccc(/C=C2/SC(=S)N(CCCC(=O)Nc3ccc(O)cc3)C2=O)cc1 | . | . | -99.6 | . | ? | .
O=C(CN1CCCN(Cc2ccc(F)cc2)S1(=O)=O)NC1CCCC1 | -[7.34 µM] | -[7.34 µM] | - | . | - | .
COc1ccc(Nc2nc(-c3ccccc3)nc3ccccc23)cc1 | - | - | ? | - | ? | ?
O=C(c1cccc(F)c1)N(Cc1cc2cc3c(cc2nc1N1CCOCC1)CCC3)CC1CCCO1 (centres undefined) | - | - | . | . | . | .
CCOc1ccc(S(=O)(=O)N(C)C)cc1-c1nc2c(C(C)(C)C)nn(C)c2c(=O)[nH]1 | - | - | - | - | - | -
COc1ccc(C(=O)CCN2CCCCCC2)cc1 | . | . | - | - | - | -
CC1=NOC(=O)/C1=C/c1ccc(N(C)C)cc1 | . | . | - | - | - | -
CCCCOc1nc2ccccc2nc1[C@H](C#N)C(=O)NC1CCCCC1 | . | . | . | . | . | -
COc1cc(C)cc2oc(=O)c(CC(=O)NCCc3ccc(Cl)cc3)c(C)c12 | - | - | - | - | . | -
CN(C)CCNC(=O)c1onc(CSc2ccc(F)c(F)c2)c1C(=O)NCCN(C)C | - | - | - | . | 13µM | .
Cc1ccccc1Cn1c(=O)n(Cc2ccco2)c(=O)c2sc3ccccc3c21 | - | - | -69 | - | . | ?
Cn1c(=O)oc2cc(S(=O)(=O)NC(Cc3ccccc3)C(=O)Nc3ccc(F)cc3)ccc21 (centres undefined) | - | - | - | ? | . | -
COc1ccc(CCNC(=O)c2nn(C)c3c2CS(=O)(=O)c2ccccc2-3)c(OC)c1 | -[7.34 µM] | -[7.34 µM] | ? | . | 11µM | .
COc1ccc(Br)cc1/C=C/C(=O)Nc1ccc2ccccc2c1 | - | - | - | - | 10µM | ?
COC(=O)c1ccc(CN2CCOc3ccc(C(O)c4cccnc4)cc3C2)cc1 (centres undefined) | - | - | . | . | . | .
Cc1ccc(O)c(/C=N/NC(=O)c2[nH]ncc2Br)c1 | - | - | - | ? | ? | ?
Nc1c(-c2cccc(Cl)c2)cnn1-c1cccc(C(F)(F)F)c1 | . | . | - | - | ? | -
CCc1cc2c3c(c1)C1(C(=O)N3C(C)(C)CC2C)C(C#N)=C(N)N2C(=C1C#N)Nc1ccccc12 (centres undefined) | ? | - | ? | 13µM | ? | ?
CCc1ccc(CNC(=O)c2cnc(N3CCCCC3)c3ccccc23)cc1 | - | - | - | ? | . | .
COc1ccc(-c2nc3sc(CCNC(=O)C(=O)Nc4cccc(NC(C)=O)c4)c(C)n3n2)cc1 | - | ? | - | - | . | .
Fc1ccc(Nc2cccc3nccnc23)cc1 | - | - | -64 | - | ? | ?
O=C(CN1C(=O)NC2(CCCC2)C1=O)Nc1nc(-c2ccc(F)cc2)cs1 | . | . | - | ? | 13µM | ?
CC(C)Oc1ccccc1Oc1ccc2c(-c3ccccn3)noc2n1 | . | . | - | . | . | .
COc1ccc2c(c1)CCC1=C2NC(=S)NC1c1ccc(N(C)C)cc1 (centres undefined) | ? | - | - | ? | 11µM | ?
CCOC(=O)c1ccc(NC(=O)c2nccnc2C(=O)O)cc1 | - | - | -75 | . | - | .
SMILES | VACV mCherry inh | Vaccinia Venus | HCMV antiviral | Lassa entry inh | HCV inh | Marburg entry inh
CCCc1nc(SCc2ccccn2)c2c(=O)n(C)c(=O)n(C)c2n1 | - | - | ? | . | 10µM | .
Cc1csc(NC(=O)Cc2coc3cc(C)c(C(C)C)cc23)n1 | . | - | -89 | 2.8µM | 10µM | 4µM
CN(C(=O)CSc1nc(-c2ccccc2)c(-c2ccccc2)o1)C1CCS(=O)(=O)C1 (centres undefined) | . | . | -64 | - | ? | -
C/C(CC(=O)Nc1ccc(Cl)c(C(F)(F)F)c1)=N\NC(=O)c1ccccc1O | 10µM | ? | -80.4 | ? | - | 18.4µM
O=C(CCCO)NNc1c2ccccc2nc2ccccc12 | -[7.34 µM] | -[7.34 µM] | - | - | 1µM | -
Nc1c(-c2ccccc2)cnn1-c1cccc(C(F)(F)F)c1 | . | - | -106 | - | - | -
COc1nc(-c2ccccc2)cc(-c2ccc(OC)c(OC)c2)n1 | . | . | - | - | 1.8µM | ?
CCOC(=O)c1c(C)n(C)c2cc(-c3ccc(C)cc3)c(O)cc12 | - | - | ? | - | ? | -
Cc1cc(C)c2cc(CN(CC3CCCO3)C(=S)NCc3ccco3)c(=O)[nH]c2c1 (centres undefined) | ? | - | ? | - | ? | -
Cc1nc2ccn(Cc3ccco3)c(=O)c2cc1C(=O)NCc1ccccc1 | - | - | ? | ? | . | .

Source: PubChem BioAssay
